# Screening data deposited in PubChem by National Center for Advancing Translational Sciences (NCATS).
# DT40 TDP1 CPT = growth inhibition of DT40 Tdp1-/-;hTDP1 cells with camptothecin (screen for TDP1 inhibitors). 420,000 compounds, 12% hits. AID 686979. chicken DT40 Tdp1-/-;hTDP1 cells + 20 nM CPT, ATP luminescence, 48 h. Potency, µM (series often up to 46.2 µM), inactives show at the highest dose activity change, negative = growth inhibition, hits mostly inhibitors; further: potency means the concentration at half of the fitted maximal effect; nearly all actives have a fitted effect of over 55% in size
#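 Chicken DT40 Tdp1-/- cells stably complemented with human TDP1 were seeded at 400 cells/well in medium containing 20 nM camptothecin, exposed to pin-transferred compounds, and grown at 37 °C for at least 48 hr. Viability was read as ATP luminescence.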
# IL-1B inflam inh = inflammasome signaling inhibition, IL-1 beta readout; activity change, % at 57.5 µM; 360,000 compounds, 4.7% hits; THP-1 LPS/ATP IL-1B secretion, AlphaLISA, 16 h; stronger effect = lower value; in the data active means activity change below about -50%; inconclusive means mostly about -30% to -49%
#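 Secreted IL-1B measured by AlphaLISA bead assay after 16 h compound exposure of THP-1 cells; compounds (final up to 57.5 uM) added 1 h before LPS (250 ng/mL) and ATP (1.25 mM) stimulation; lower signal means less secretion.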
# HT1080 IDH1KD tx = HT-1080 IDH1 knockdown cell toxicity (counter line) | HT-1080 IDH1 knockdown viability, ATP luminescence, 48 h | Potency, µM (doses to about 46.1 µM), for the others: at the top dose activity, negative = toxicity, actives largely listed as cytotoxic | 360,000 compounds, 2% hits | AID 686971;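 further: potency means the concentration at half of the fitted maximal effect; 0% = DMSO wells and -100% = cell-free medium wells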
#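 Knockdown cells (IDH1KD HT-1080) received compounds 2 h after plating at 750 cells/well and were kept 48 h at 37 °C in 5% FBS RPMI. A CellTiter-Glo luminescence read gave % activity for curve fitting.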
# ELG1 repair inh = inhibitors of ELG1-dependent DNA repair in HEK293T cells; HEK293T ELG1-luciferase reporter, luminescence, 16 h; DNA damage induced by 5-fluorouridine; Potency, µM (highest dose often 46.1 µM), inactives show at the top dose activity change, negative = inhibition, most hits filed as inhibitors; 330,000 compounds, 2.3% hits; AID 504467; further: potency means the concentration at half of the fitted maximal effect; nearly all actives have a fitted effect of over 55% in size
#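 Overnight (16 hr) co-exposure of 2,000 cells/well to 5-fluorouridine and compound at 37 °C preceded detection. Luciferase was quantified via ONE-Glo luminescence; loss of signal denotes inhibition.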
# HT1080NT lethal = kills 2HG-producing HT-1080-NT fibrosarcoma cells | HT-1080-NT fibrosarcoma viability, CellTiter-Glo ATP luminescence, 48 h | Potency, µM (series often up to 46.1 µM), for inactives: at the highest dose activity, negative = less viability, hits mostly cytotoxic | 360,000 compounds, 1.6% hits;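 further: NT is the 2HG producing partner of a matched IDH1 knockdown line; potency means the concentration at half of the fitted maximal effect; 0% = DMSO-treated cells and -100% = media-only wells without cells; nearly all actives have a fitted effect of over 55% in size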
#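 Compounds were tested in concentration-response format on HT-1080-NT cells for 48 hours at 37 degrees C. Cell viability came from CellTiter-Glo luminescence; curves were classified by r2, response magnitude and activity.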
# TDP1 cell noCPT = qHTS for Inhibitors of human tyrosyl-DNA phosphodiesterase 1 (TDP1): qHTS in cells in absence of CPT. DT40 Tdp1-/- hTDP1 cells, no CPT, ATP luminescence, 48 h. Potency, µM (doses to about 46.2 µM), without a hit: at the highest dose activity change, negative = growth inhibition, hits mostly inhibitors. 420,000 compounds, 15% hits; further: potency means the concentration at half of the fitted maximal effect; nearly all actives have a fitted effect of over 55% in size
#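 DT40 Tdp1-/-;hTDP1 cells, no CPT (DMSO vehicle only), 400 cells/well; compounds pin-transferred; ≥48 hr, 37 °C; CellTiter-Glo 30 min RT dark, luminescence read.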
# Numbers without * were called inactive; ? = inconclusive; . = no result shown; [ ] = another dose, or the depositor's remark. This is a sample that favours compounds with a hit; in the whole collection about 19% have one here. Unless noted, the call rests on the fitted dose curve; in most records, active means well fitted curve in the direction sought with a large enough effect; inconclusive means small, poorly fitted or top-dose-only effect, or another doubt; inactive means no such curve, though single readings can be large; an effect the other way counts as inactive or inconclusive. Unless noted, on the % scale 0 is the no-effect control and ±100 the full control effect.
SMILES,DT40 TDP1 CPT,IL-1B inflam inh,HT1080 IDH1KD tx,ELG1 repair inh,HT1080NT lethal,TDP1 cell noCPT
CC(=O)Cc1nsc(NC(=O)c2ccccc2)n1,-28%,-10,1%,?,-1%,?
O=C(NC1CCCC1)C(c1ccc(Cl)cc1)N(Cc1ccc(F)cc1)C(=O)CCl (stereo unspecified),2.6µM*,?,-2%,-2%,-9%,2.6µM*
O=C(Cc1cccc(NC(=O)C2CCN(C(=O)C3CCCCC3)CC2)c1)Nc1cccc(C(=O)N2CCCC2)c1,-21%,-2,5%,-26%,3%,?
O=C(NCc1ccccc1)c1c2c(nc3ccccc13)C(=O)N(C1CCCCC1)C2,16µM*,.,.,.,.,18µM*
O=C(Nc1nc2ccc(F)cc2s1)c1nc(S(=O)(=O)Cc2ccccc2F)ncc1Cl,3.3µM*,.,.,.,.,2.6µM*
COc1ccc(-c2noc(CCC(=O)NC3CCCC3)n2)cc1,-26%,16,1%,-1%,0%,?
COc1cc(-c2noc(C)c2-c2ccc3[nH]ccc3c2)cc(OC)c1OC,1.5µM*,57,0.037µM*,?,1µM*,1.8µM*
CCOc1ccc(CNC(=O)C2CCCN(S(=O)(=O)N(C)c3ccc(F)cc3)C2)cc1OC (stereo unspecified),15µM*,.,.,.,.,13µM*
O=C(CNCc1ccc(F)cc1)Nc1ccccc1[N+](=O)[O-],-23%,17,-17%,14%,-12%,-7%
C/C(=N\NC(=O)c1c([N+](=O)[O-])c(C)nn1C)c1ccc(NC(=O)C2CCCC2)cc1,0.16µM*,106,0.33µM*,?,0.46µM*,0.18µM*
OCc1ccccc1-c1cnc2sc(NCc3ccc(F)cc3)nn12,?,1,-4%,.,3%,?
CCOc1ccc(NC(=O)c2ccc(NC(=S)NC3CC3)cc2)cc1,-8%,-1,-15%,?,-19%,-9%
Nc1ncc(S(=O)(=O)NCc2ccccc2)cn1,-6%,.,.,.,.,-3%
CN1C/C(=C\c2ccc(N3CCOCC3)cc2)C(=O)/C(=C/c2ccc(N3CCOCC3)cc2)C1,?,-103*,?,?,?,21µM*
CC(=O)N(CCN(C)C)c1nc2cc3c(cc2s1)OCCO3,5%,-9,-13%,?,1%,0%
CCOc1ccc(S(=O)(=O)Nc2cccc(C(=O)N(C)CC(=O)Nc3cccc(OC)c3)c2)cc1,-11%,-4,-6%,-3%,-3%,-21%
COc1ccc(CNC(=O)C2Cc3c(-c4cccc(C(C)=O)c4)ccnc3O2)cc1OC (stereo unspecified),?,51,?,.,-28%,?
COc1cc(NC(=O)c2ccc(-c3ccc(Br)cc3)o2)ccc1NC(=O)C(C)C,15µM*,0,-8%,1%,-6%,18µM*
CC1CN(C(=O)N2CCC(C(=O)NCCC3=CCCCC3)CC2)c2ccccc2O1 (stereo unspecified),-30%,.,.,.,.,?
Fc1ccc(CN2CC[C@H]3C=CCc4cccc(c43)C2)cc1,?,24,-12%,11%,-5%,?
Cn1cc(CN2CCCC(C(=O)Nc3ccc(-c4cccc(F)c4)cc3)C2)cn1 (stereo unspecified),21µM*,-11,?,?,0%,12µM*
Cc1cc(Nc2cccc(C(F)(F)F)c2)nc2ccc(NC(=O)c3ccc(N(C)C)cc3)cc12,5.2µM*,.,.,.,.,4.6µM*
CCc1nc2c(OCC(N)=O)cccn2c1N(C)C(=O)c1cccs1,-6%,42,8%,.,?,-5%
CC(=O)Nc1ccc(NC(=O)CCCn2nc(C)c3sc4ccccc4c3c2=O)cc1,-19%,.,.,.,.,?
